Experimental data as given in PMC6664820, “Novel natural and synthetic inhibitors of solute carriers SGLT1 and SGLT2” (Pharmacology Research & Perspectives, 2019).
The campaign covered roughly 1,900 compounds. About 40 (2%) showed an effect of 50% or more. The entries come from a sample that favours strong results as a whole.

The compounds below were run against human SGLT1 (hSGLT1) (human, UniProt P13866) (assay: primary screen, percent of control activity; higher = less effect of the substance). Conditions: 50 µM.
Design: single well
Method: Two days before the assay, CHO‐wild type and CHO‐hSGLT1 cells were seeded in maintenance medium at 25 000 cells/well in clear‐bottom black 96‐well cell culture plates. Before the assay, cells were washed 3 times with 150 μL/well D‐glucose free DMEM with 0.3% (w/v) BSA. Library compounds at 50 μmol/L (singlicate) prepared in D‐glucose free DMEM with 160 μmol/L 1‐NBD‐glucose and 0.3% (w/v) BSA and negative controls (triplicate) were added at 100 μL/well and placed in a humidified incubator at 37°C with 5% CO2 for 90 minutes. Next, cells were washed 3 times with DMEM with 0.3% (w/v) BSA (150 μL/well). Care was taken to remove all medium after the last wash. Finally, 1‐NBD‐glucose was extracted from the cells by adding 10 μL/well isopropanol and orbital shaking for 5 minutes at 600 rpm, followed by incubation in the dark for 30 minutes. Fluorescence was measured on a Tecan Infinite M200 Microplate Reader (Tecan, Männedorf, Switzerland) with excitation at 445 nm and emission at 525 nm. The amount of 1‐NBD‐glucose taken up by the CHO‐wild type or CHO‐hSGLT1 cells in the presence or absence of test compounds was interpolated from 1‐NBD‐glucose calibration standards. The background uptake by CHO‐wild type was subtracted from the uptake by CHO‐hSGLT1. Background corrected uptake with test compound was expressed as a percentage of corrected uptake without test compound.

Sequence of human SGLT1 (hSGLT1) (P13866 whole entry, looked up): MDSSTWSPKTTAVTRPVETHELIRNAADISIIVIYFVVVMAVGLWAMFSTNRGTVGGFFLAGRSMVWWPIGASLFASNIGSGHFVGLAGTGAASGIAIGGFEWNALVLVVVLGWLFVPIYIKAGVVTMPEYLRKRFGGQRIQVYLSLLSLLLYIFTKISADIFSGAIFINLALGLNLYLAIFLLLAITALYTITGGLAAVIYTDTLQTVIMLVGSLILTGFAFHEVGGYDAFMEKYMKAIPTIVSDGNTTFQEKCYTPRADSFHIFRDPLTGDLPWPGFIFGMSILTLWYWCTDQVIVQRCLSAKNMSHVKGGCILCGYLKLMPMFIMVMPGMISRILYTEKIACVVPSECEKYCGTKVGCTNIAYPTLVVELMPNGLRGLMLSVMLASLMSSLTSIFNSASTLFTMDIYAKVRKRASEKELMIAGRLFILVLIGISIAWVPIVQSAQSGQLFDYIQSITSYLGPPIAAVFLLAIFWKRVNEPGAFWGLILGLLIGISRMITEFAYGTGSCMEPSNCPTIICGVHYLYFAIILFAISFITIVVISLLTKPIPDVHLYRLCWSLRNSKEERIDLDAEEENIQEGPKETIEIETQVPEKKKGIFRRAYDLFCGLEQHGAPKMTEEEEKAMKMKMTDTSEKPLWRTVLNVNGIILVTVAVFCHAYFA

| SMILES | NORMALIZED SGLT1 ACTIVITY (%) |
| --- | --- |
| CCCCCNC(=N)N/N=C/c1c[nH]c2ccc(OC)cc12.O=C(O)/C=C\C(=O)O | 141% |
| CN(C)c1ccc(C(=C2C=CC(=[N+](C)C)C=C2)c2ccc(N(C)C)cc2)cc1.[Cl-] | 43% |
| CC(=O)O[C@@H]1c2c(ccc3ccc(=O)oc23)OC(C)(C)[C@@H]1OC(=O)CC(C)C | 51% |
| COc1cc2ccc(=O)oc2c(O)c1O | 142% |
| CC(C)=CCOc1c2occc2cc2ccc(=O)oc12 | 161% |
| CN1CCN(CC/C=C2/c3ccccc3Sc3ccc(S(=O)(=O)N(C)C)cc32)CC1 | 116% |
| CN(C)CCCN1c2ccccc2Sc2ccccc21.Cl | 38% |
| C[N+](C)(C)CCO.[Cl-] | 97% |
| C[C@H]1CC2C3CCC4=CC(=O)C=C[C@]4(C)[C@@]3(F)[C@@H](O)C[C@]2(C)[C@@]1(O)C(=O)CO (some centres unmarked) | 241% |
| Cc1ccc2c(Cl)cc(Cl)c(O)c2n1 | 100% |
| COc1cc(S(C)=O)ccc1-c1nc2cccnc2[nH]1 (centres unmarked) | 237% |
| CC(=O)Oc1cc2c(c(C)c1OC(C)=O)CC1OC13[C@@]2(C)CC[C@@]1(C)C2C[C@](C)(C(=O)O)CC[C@]2(C)CC[C@]31C (some centres unmarked) | 204% |
| CC(CCC(=O)O)[C@H]1CCC2C3C(C[C@H](O)[C@@]21C)[C@@]1(C)CC[C@@H](O)C[C@H]1C[C@H]3O (some centres unmarked) | 89% |
| CC(=O)O[C@@](C)(CCC=C(C)C)C1CC=C(C)CC1 (some centres unmarked) | 112% |
| COc1cc(-c2coc3cc(O[C@@H]4O[C@H](CO)[C@@H](O)[C@H](O)[C@H]4O)c(OC)c(O)c3c2=O)cc(O)c1OC | 111% |
| O=C(/C=C/C=C/c1ccc2c(c1)OCO2)N1CCCCC1 | 87% |
| CC(CCc1ccccc1)NCC(O)c1ccc(O)c(C(N)=O)c1.Cl (centres unmarked) | 76% |
| CO/N=C1\CN(c2nc3c(cc2F)c(=O)c(C(=O)O)cn3C2CC2)CC1CN.CS(=O)(=O)O (centres unmarked) | 157% |
| NS(=O)(=O)c1cc2c(cc1C(F)(F)F)NC(Cc1ccccc1)NS2(=O)=O (centres unmarked) | 125% |
| CCN(CC)C(C)CN1c2ccccc2Sc2ccccc21.Cl (centres unmarked) | 46% |
| COC(=O)c1c(OC)cc2c(c1C)Oc1c(Cl)c(O)c(Cl)c(C)c1C(=O)O2 | 520% |
| Cl.Cl.O=C(O)COCCN1CCN(C(c2ccccc2)c2ccc(Cl)cc2)CC1 (centres unmarked) | 141% |
| CC(CN(C)C)CN1c2ccccc2CCc2ccccc21.O=C(O)/C=C\C(=O)O (centres unmarked) | 51% |

| SMILES | NORMALIZED SGLT1 ACTIVITY (%) |
| --- | --- |
| COc1cccc(OC)c1OCCNCC1COc2ccccc2O1.Cl (centres unmarked) | 72% |
| O=C(O)c1cn(C2CC2)c2cc(N3CCNCC3)c(F)cc2c1=O | 76% |
| COc1ccc(-c2cc(=O)c3c(O)cc(O[C@H]4O[C@H](CO[C@@H]5O[C@@H](C)[C@H](O)[C@@H](O)[C@H]5O)[C@@H](O)[C@H](O)[C@H]4O)cc3o2)cc1 | 121% |
| O=C(O)c1cccnc1C(=O)O | 124% |
| CC(C)=CCC[C@](C)(O)C1CC=C(C)CC1 (some centres unmarked) | 99% |
| CCCCC1C(=O)N(c2ccccc2)N(c2ccc(O)cc2)C1=O (centres unmarked) | 109% |
| CCCCC(CC)CNC(=N)NC(=N)NCCCCCCNC(=N)NC(=N)NCC(CC)CCCC.Cl.Cl (centres unmarked) | 36% |
| CN(C)CC/C=C1\c2ccccc2Sc2ccc(Cl)cc21.Cl | 87% |
| CC1(C)CC[C@]2(C)CC[C@]3(C)C(=CCC4[C@@]5(C)CC[C@H](O)C(C)(C)C5CC[C@]43C)C2C1 (some centres unmarked) | 91% |
| COc1cc2c(cc1OC)C1C(=O)c3c(O)cc4c(c3OC1CO2)C=CC(C)(C)O4 (centres unmarked) | 283% |
| CCOc1nc2cccc(C(=O)OC(C)OC(=O)OC3CCCCC3)c2n1Cc1ccc(-c2ccccc2-c2nnn[nH]2)cc1 (centres unmarked) | 36% |
| ClC1=C(Cl)C2(Cl)C3C4C=CC(C4)C3C1(Cl)C2(Cl)Cl (centres unmarked) | 96% |
| COc1cc2ccc(=O)oc2c(OC)c1OC | 257% |
| CC(=O)/C(=C\c1ccccc1)CC(=O)O | 142% |
| CN[C@@H](C)[C@@H](O)c1ccccc1.Cl | 120% |
| COc1ccc2c(c1)OC/C(=C/c1ccc(O)c(O)c1)C2=O | 249% |
| CN(C)CCC=C1c2ccccc2CCc2ccccc21.Cl | 59% |
| O=C(CCCN1CCN(c2ccccn2)CC1)c1ccc(F)cc1 | 111% |
| Cc1ccsc1/C=C/C1=NCCCN1C.O=C(O)CC(O)(CC(=O)O)C(=O)O | 91% |
| CC(CN(C)C)CN1c2ccccc2Sc2ccccc21.O=C(O)C(O)C(O)C(=O)O (centres unmarked) | 45% |
| COc1cc(/C=C/C(=O)O)ccc1O | 147% |
| CC(C)[N+]1(C)C2CC[C@@H]1C[C@@H](OC(=O)C(CO)c1ccccc1)C2.[Br-] (some centres unmarked) | 83% |
| CC(=O)Oc1ccccc1C(=O)O | 112% |

| SMILES | NORMALIZED SGLT1 ACTIVITY (%) |
| --- | --- |
| Nc1ccc(S(=O)(=O)NC(=O)c2ccccc2)cc1 | 100% |
| CCCCCCCCCCCCCCCCCC(=O)O.CC[C@H]1OC(=O)[C@H](C)[C@@H](O[C@H]2C[C@@](C)(OC)[C@@H](O)[C@H](C)O2)[C@H](C)[C@@H](O[C@@H]2O[C@H](C)C[C@H](N(C)C)[C@H]2O)[C@](C)(O)C[C@@H](C)C(=O)[C@H](C)[C@@H](O)[C@]1(C)O | 106% |
| CCOP(=S)(OCC)SCCSCC | 77% |
| Cl.O=C(O)C1=CCNCC1 | 111% |
| Cn1c(=O)[nH]c2ncn(C)c2c1=O | 164% |
| CCOP(=S)(OCC)SCn1c(=O)oc2cc(Cl)ccc21 | 57% |
| COC(=O)Nc1nc2ccc(S(=O)c3ccccc3)cc2[nH]1 (centres unmarked) | 125% |
| CC(=O)O[C@@H]1C[C@@]2(C)[C@H](c3ccoc3)C[C@H]3O[C@]32[C@]2(C)C(=O)C(O)=C3C(C)(C)C(=O)C=C[C@]3(C)C12 (some centres unmarked) | 104% |
| O=C(Cc1ccccc1)NO | 95% |
| N[C@H](C(=O)O)[C@@H]1CC(Cl)=NO1 | 89% |
| O=C1C=CC(=C(c2ccc(O)cc2)c2ccc(O)cc2)C=C1 | 78% |
| C[n+]1c2cc(N)ccc2cc2ccc(N)cc21.[Cl-] | 169% |
| CC(COc1ccccc1)N(CCCl)Cc1ccccc1.Cl (centres unmarked) | 35% |
| COc1cc(OC)c2c(=O)c(-c3ccccc3)coc2c1 | 336% |
| CC1(C)C(=O)C=C[C@@]2(C)C1C[C@@H](O)[C@]1(C)C2CC[C@@]2(C)[C@H](c3ccoc3)OC(=O)[C@H]3O[C@]321 (some centres unmarked) | 103% |
| CCS(=O)(=O)CCn1c([N+](=O)[O-])cnc1C | 123% |
| COc1ccc2ccc(=O)oc2c1 | 130% |
| CC1(C)CC[C@]2(C(=O)O)CC[C@]3(C)C(=CCC4[C@@]5(C)CC[C@@H](O)C(C)(C)C5CC[C@]43C)C2C1 (some centres unmarked) | 133% |
| CN1CCC(=C2c3ccccc3Sc3ccccc32)CC1.O=C(O)/C=C\C(=O)O | 36% |
| O=C(O[C@@H]1Cc2c(O)cc(O)cc2O[C@@H]1c1cc(O)c(O)c(O)c1-c1c([C@H]2Oc3cc(O)cc(O)c3C[C@H]2OC(=O)c2cc(O)c(O)c(O)c2)cc(O)c(O)c1O)c1cc(O)c(O)c(O)c1 | 99% |
| CN(C)CCC=C1c2ccccc2C=Cc2ccccc21.Cl | 50% |
| CS(=O)(=O)O.OC(CCN1CCCCC1)(c1ccccc1)c1ccccc1 | 101% |
| O=C(O)c1cc(O)c2ccccc2n1 | 97% |

| SMILES | NORMALIZED SGLT1 ACTIVITY (%) |
| --- | --- |
| CN1CCN(CCCN2c3ccccc3Sc3ccc(C(F)(F)F)cc32)CC1.Cl.Cl | 61% |
| CN[C@@H]1[C@@H](O)C(OC2[C@@H](N)C[C@@H](N)[C@H](O[C@H]3O[C@H](C(C)O)[C@@H](O)[C@H](O)[C@H]3N)[C@H]2O)OC[C@]1(C)O.O=S(=O)(O)O.O=S(=O)(O)O (some centres unmarked) | 82% |
| O=C(O)c1cc(O)c(=O)c2c(O)c(O)ccc2c1 | 141% |
| CC(=O)O[C@H]1CC[C@@]2(C)C(CC[C@]3(C)C2C(=O)C=C2C4[C@@H](C)[C@H](C)CC[C@]4(C(=O)O)CC[C@]23C)C1(C)C (some centres unmarked) | 37% |
| Cc1cccc(CN2CCN(C(c3ccccc3)c3ccc(Cl)cc3)CC2)c1.Cl.Cl (centres unmarked) | 133% |
| Nc1ccn(C2O[C@H](CO)[C@@H](O)[C@H]2O)c(=O)n1 (some centres unmarked) | 107% |
| CN(C)CCCN1c2ccccc2Sc2ccc(Cl)cc21 | 60% |
| CCOP(=S)(OCC)SCSCC | 47% |
| Cc1cc(C2CCCCC2)n(O)c(=O)c1.NCCO | 182% |
| C[C@H](COc1ccccc1)N[C@H](C)[C@H](O)c1ccc(O)cc1.Cl | 119% |
| Oc1c(Cl)cc(Cl)c(Cl)c1Cc1c(O)c(Cl)cc(Cl)c1Cl | -43% |
| O=C1c2ccccc2C(=O)C1c1ccccc1 | 111% |
| C[C@@H]1[C@H]2[C@H](O[C@@H]3O[C@H](CO)[C@@H](O)[C@H](O)[C@H]3O)OC=C(C(=O)O)[C@H]2C[C@@H]1O | 123% |
| CC(NCCC(c1ccccc1)c1ccccc1)c1ccccc1.Cl (centres unmarked) | 48% |
| COC(=O)[C@@]1(C)CCC[C@]2(C)c3ccc(O)c(C(C)C)c3CCC12 (some centres unmarked) | 138% |
| CC(C)=CCCC1(C)C=Cc2c(O)c3c(c(CC=C(C)C)c2O1)OC12C(=CC4CC1C(C)(C)OC2(C/C=C(/C)C(=O)O)C4O)C3=O (centres unmarked) | 174% |
| O=C1CN(/N=C/c2ccc([N+](=O)[O-])o2)C(=O)N1 | 159% |
| O=[N+]([O-])O[C@H]1CO[C@H]2[C@@H]1OC[C@H]2O[N+](=O)[O-] | 100% |
| CCCc1nc2c(C)cc(-c3nc4ccccc4n3C)cc2n1Cc1ccc(-c2ccccc2C(=O)O)cc1 | 171% |
| CNC(C)[C@@H]1CC[C@@H](N)[C@@H](OC2[C@@H](N)C[C@@H](N)[C@H](OC3OC[C@](C)(O)[C@H](NC)[C@H]3O)[C@H]2O)O1.O=S(=O)(O)O (some centres unmarked) | 95% |
